Drawing on PubChem BioAssay, this text covers composite z-score and z-score for five compounds.

The structures appear in SMILES notation. Calls of active or inactive are those of the source. Unless noted, how the calls were made is not given here.

The nature of assay [1]: compounds binding Alexa647 anti-His antibody – biochemical, small-molecule microarray, 635 nm fluorescence, artefact control for SMM control protein annotation, primary screen (AID 1128).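 Further: score merges feature fluorescence with signal-to-noise for each printed compound spot.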 As to conditions: higher = more signal.
Assay [2] has as its system Human papillomavirus type 1a E7 protein (residues 1-88). Nature of the assay: HPV1a E7 small-molecule binders, primary screen, biochemical, small-molecule microarray, residues 1-88, 635 nm (AID 1129). As to conditions: small-molecule microarray binding, fluorescence 635 nm; higher = more signal.
The target of assay [3] is Focal adhesion kinase 1 (Homo sapiens) (UniProt Q05397). Nature of the assay: PTK2 protein binding on printed compound slides – biochemical, small-molecule microarray, 635/667 nm fluorescence, BSA, DTT, primary screen (AID 1130).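 Further: composite of spot emission at 667 nm and signal to noise over triplicate slides.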 As to conditions: 635 nm fluorescence, higher = more signal.
Focal adhesion kinase 1 (Homo sapiens), sequence (Q05397 whole entry, looked up): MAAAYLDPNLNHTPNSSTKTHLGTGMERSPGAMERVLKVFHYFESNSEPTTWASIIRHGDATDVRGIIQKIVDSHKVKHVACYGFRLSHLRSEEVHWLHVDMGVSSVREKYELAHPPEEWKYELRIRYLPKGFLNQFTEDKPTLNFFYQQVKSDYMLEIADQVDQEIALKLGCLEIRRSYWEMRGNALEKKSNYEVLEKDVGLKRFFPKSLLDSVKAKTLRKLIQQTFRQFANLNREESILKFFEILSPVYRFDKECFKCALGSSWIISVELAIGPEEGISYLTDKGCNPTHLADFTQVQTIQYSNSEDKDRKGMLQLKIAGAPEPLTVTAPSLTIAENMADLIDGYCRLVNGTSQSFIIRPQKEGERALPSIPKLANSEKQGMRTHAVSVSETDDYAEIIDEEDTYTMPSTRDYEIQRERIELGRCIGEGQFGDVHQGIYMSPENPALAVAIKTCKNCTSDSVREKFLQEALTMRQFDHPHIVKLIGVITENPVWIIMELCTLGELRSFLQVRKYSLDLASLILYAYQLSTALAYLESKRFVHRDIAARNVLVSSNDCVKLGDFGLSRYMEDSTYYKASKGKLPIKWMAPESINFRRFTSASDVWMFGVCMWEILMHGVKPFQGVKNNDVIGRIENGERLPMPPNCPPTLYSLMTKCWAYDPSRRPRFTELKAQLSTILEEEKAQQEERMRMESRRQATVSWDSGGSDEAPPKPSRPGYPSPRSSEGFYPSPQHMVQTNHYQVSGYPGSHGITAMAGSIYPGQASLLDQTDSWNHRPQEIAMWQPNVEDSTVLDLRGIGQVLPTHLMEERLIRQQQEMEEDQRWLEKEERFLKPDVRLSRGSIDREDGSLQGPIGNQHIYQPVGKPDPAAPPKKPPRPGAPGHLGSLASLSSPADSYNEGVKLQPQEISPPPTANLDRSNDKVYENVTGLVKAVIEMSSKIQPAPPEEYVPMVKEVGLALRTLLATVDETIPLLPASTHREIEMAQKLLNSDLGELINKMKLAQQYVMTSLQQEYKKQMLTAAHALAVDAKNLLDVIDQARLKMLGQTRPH
For assay [4], the system named is Fibrinogen (Alexa647-labelled). Nature of the assay: Alexa647-fibrinogen binding to printed small molecules – biochemical, small-molecule microarray, 635/667 nm fluorescence, artefact control for SMM control-protein annotation, profiling panel (AID 1131).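 Further: z-score merges 667 nm fluorescence with per-spot signal-to-noise over triplicate slides.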 As to conditions: fibrinogen-A647 binding fluorescence, higher = more signal.
Assay [5] has as its target Follistatin (Homo sapiens) (UniProt P19883). Nature of the assay: FST protein binding to printed compounds – biochemical, small-molecule microarray, 635/667 nm fluorescence, primary screen (AID 1132). As to conditions: 635 nm fluorescence, higher = more signal.
Assay [6] has as its target Fibroblast growth factor 2 (Homo sapiens) (UniProt P09038). Nature of the assay: basic fibroblast growth factor binding to printed compounds – biochemical, small-molecule microarray, 635/667 nm fluorescence, primary screen (AID 1133). As to conditions: FGF2, fluorescence 635/667, higher = more signal.
The nature of assay [7]: JC-1 mitochondrial potential readout, lung cancer cells – cell-based, A549, JC-1 fluorescence, basal, 24 h, 100 nL, profiling panel (AID 1138).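 Further: A549 lung adenocarcinoma cells under basal conditions with no added stimulus; test concentration not given here.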 As to conditions: higher = more signal.
The subject of another assay is Lefty1. Nature of the assay: Lefty1 protein binding to printed compounds – biochemical, small-molecule microarray, 635/667 nm fluorescence, primary screen (AID 1139). As to conditions: fluorescence 635/667, higher = more signal.
In assay [8] the test system is wheat germ agglutinin (Triticum aestivum), Alexa647-labelled. Nature of the assay: Alexa647-WGA lectin binding to printed small molecules – biochemical, small-molecule microarray, 635/667 nm fluorescence, artefact control for SMM control-protein annotation, profiling panel (AID 1140).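 Further: score merges 667 nm feature emission with signal to noise over triplicate slides.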 As to conditions: WGA-A647 binding, 635 nm fluorescence, higher = more signal.
The target of assay [9] is Luciferin 4-monooxygenase (Photinus pyralis) (UniProt P08659). Nature of the assay: inhibition of purified Photinus pyralis luciferase – biochemical, luminescence, purified enzyme, 2006 set, primary screen (AID 1141).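 Further: cell-free assay with purified firefly luciferase at 100 ng per well in PBS; test concentration not given here.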 As to conditions: purified firefly luciferase, SteadyGlo luminescence, 30 min; higher = more signal, called active from +8 up or from −8 down.
Luciferin 4-monooxygenase (Photinus pyralis), sequence (P08659 whole entry, looked up): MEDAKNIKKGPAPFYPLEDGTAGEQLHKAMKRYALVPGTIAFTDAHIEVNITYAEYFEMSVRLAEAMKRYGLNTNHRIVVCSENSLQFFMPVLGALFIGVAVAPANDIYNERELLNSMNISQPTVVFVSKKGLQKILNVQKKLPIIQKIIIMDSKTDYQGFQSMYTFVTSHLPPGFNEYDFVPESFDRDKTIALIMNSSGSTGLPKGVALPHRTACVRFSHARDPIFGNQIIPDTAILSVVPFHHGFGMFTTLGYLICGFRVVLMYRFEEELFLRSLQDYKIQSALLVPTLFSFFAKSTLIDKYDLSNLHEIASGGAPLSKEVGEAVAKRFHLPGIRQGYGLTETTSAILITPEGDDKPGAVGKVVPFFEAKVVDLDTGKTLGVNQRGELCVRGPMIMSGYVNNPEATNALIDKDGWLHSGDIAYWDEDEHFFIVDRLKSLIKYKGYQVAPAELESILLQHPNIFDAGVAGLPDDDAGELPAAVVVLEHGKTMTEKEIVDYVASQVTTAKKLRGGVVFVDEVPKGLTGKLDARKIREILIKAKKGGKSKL
For assay [10], the system named is Wnt5a (protein binding on small-molecule microarray). Nature of the assay: small molecules binding Wnt5a protein – biophysical, small-molecule microarray, 635/667 nm fluorescence, primary screen (AID 1142).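 Further: fluorescence read at 667 nm with signal to noise per printed feature.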 As to conditions: 635 nm fluorescence, higher = more signal.
Assay [11] is described as follows: ATP-based viability of Huh7 replicon cells – cell-based, CellTiter-Glo luminescence, basal, 48 h, cytotoxicity control for HCV replication inhibitor project, primary screen (AID 1143).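 Further: Huh7 hepatoma cells carrying a hepatitis C replication reporter with no stimulus; test concentration not given here.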 As to conditions: higher = more signal, called active from +8 up or from −8 down.
Assay [12] can be described thus: Pseudomonas biofilm growth suppression – PAO1 strain, BacTiter-Glo luminescence, LB-PBS, primary screen (AID 1144). As to conditions: P. aeruginosa PAO1 biofilm, 12 h, higher = more signal.
Assay [13] can be described thus: basal CRE-LacZ reporter activity in PC12 – cell-based, unstimulated, primary screen (AID 1145). As to conditions: no forskolin, luminescence, 4.5 h, higher = more signal, called active from +8 up or from −8 down.
Assay [14] is described as follows: forskolin-driven CRE-LacZ activity in PC12 – cell-based, CRE-LacZ reporter, forskolin-stimulated, primary screen (AID 1146).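 Further: PC12 cells with 6xCRE LacZ reporter stimulated by forskolin 10 µM; beta-galactosidase reporter signal reflecting CREB driven transcription.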 As to conditions: luminescence, 4.5 h, higher = more signal, called active from +8 up or from −8 down.
Assay [15] addresses Streptavidin (Streptomyces avidinii) (UniProt P22629). Nature of the assay: compounds binding control protein streptavidin – biophysical, small-molecule microarray, 635/667 nm fluorescence, artefact control for SMM compound annotation, primary screen (AID 1147).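 Further: signal reflects streptavidin binding to arrayed compounds as a control protein.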 As to conditions: higher = more signal.
Assay [16] can be described thus: probe aInhba binding on compound microarray – biochemical, small-molecule microarray, 635/667 nm fluorescence, primary screen (AID 1148).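 Further: score merges 667nm spot fluorescence with signal-to-noise for antibody binding to printed compounds.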 As to conditions: higher = more signal.
Assay [17] concerns the target Torsin-1A (Homo sapiens) (UniProt O14656). Nature of the assay: TOR1A wild-type binding on microarray – cell lysate, small-molecule microarray, lysate, 635/667 nm, primary screen (AID 1149). As to conditions: COS7 hTOR1A-WT lysate, 635 nm fluorescence, higher = more signal.
The target is the same in assay [18]. Nature of the assay: torsin A mutant lysate binding on microarrays – cell lysate, small-molecule microarray, COS7 lysate, 635/667 nm fluorescence, primary screen (AID 1150).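 Further: score pools 667 nm emission and signal to noise measuring lysate protein binding.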 As to conditions: COS7 hTOR1A mutant lysate, 635 nm fluorescence, higher = more signal.
Assay [19] relates to Sonic hedgehog protein (Shh). Nature of the assay: Sonic hedgehog microarray binding compounds – biochemical, small-molecule microarray, 635/667 nm fluorescence, primary screen (AID 1151).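 Further: Shh protein binding to compounds spotted on small-molecule microarray slides; score combines spot fluorescence intensity with signal-to-noise across triplicate slides.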 As to conditions: 635 nm fluorescence, higher = more signal.

Follistatin (Homo sapiens), sequence (P19883 whole entry, looked up): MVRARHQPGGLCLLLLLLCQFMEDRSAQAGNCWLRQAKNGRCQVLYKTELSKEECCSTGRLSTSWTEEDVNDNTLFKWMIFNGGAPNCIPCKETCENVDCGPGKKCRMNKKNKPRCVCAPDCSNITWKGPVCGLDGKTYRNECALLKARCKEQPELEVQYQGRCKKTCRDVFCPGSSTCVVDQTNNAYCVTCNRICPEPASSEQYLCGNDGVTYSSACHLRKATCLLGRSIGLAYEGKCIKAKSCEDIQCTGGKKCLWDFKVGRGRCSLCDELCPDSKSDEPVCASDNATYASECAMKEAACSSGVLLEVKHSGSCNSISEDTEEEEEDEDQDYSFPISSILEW
Torsin-1A (Homo sapiens), sequence (O14656 whole entry, looked up): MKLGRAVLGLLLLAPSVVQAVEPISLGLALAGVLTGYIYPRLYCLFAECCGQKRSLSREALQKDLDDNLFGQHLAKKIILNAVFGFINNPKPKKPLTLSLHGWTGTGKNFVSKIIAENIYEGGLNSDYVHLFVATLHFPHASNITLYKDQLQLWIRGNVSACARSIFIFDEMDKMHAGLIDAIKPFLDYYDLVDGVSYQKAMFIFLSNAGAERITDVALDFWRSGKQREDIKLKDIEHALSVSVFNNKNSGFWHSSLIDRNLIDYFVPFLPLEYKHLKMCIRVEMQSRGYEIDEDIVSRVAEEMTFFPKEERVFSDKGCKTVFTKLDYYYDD
Streptavidin (Streptomyces avidinii), sequence (P22629 whole entry, looked up): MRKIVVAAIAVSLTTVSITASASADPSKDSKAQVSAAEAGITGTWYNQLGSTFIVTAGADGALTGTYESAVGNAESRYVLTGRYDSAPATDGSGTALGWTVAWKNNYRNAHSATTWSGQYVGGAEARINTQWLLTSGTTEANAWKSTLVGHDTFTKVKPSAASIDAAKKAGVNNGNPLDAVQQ
Fibroblast growth factor 2 (Homo sapiens), sequence (P09038 whole entry, looked up): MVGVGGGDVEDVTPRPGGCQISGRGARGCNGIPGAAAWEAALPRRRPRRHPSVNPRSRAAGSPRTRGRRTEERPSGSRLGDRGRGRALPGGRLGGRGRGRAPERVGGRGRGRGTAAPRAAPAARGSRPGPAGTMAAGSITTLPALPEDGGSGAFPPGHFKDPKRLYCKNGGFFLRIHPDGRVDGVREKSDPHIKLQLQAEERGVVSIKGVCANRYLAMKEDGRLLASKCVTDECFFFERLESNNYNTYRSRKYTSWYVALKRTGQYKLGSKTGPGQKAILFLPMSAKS

For the compound `COc1ccc(NN2C(C(O)c3ccccn3)C=CC3C(=O)N(C4CCCCC4)C(=O)C32)cc1` (stereo not given), the composite z-score was determined as 0.914 in assay [1]; 1.22 in assay [2]; 0.342 in [3]; 0.955 in assay [4]; 0.888 in [5]; 0.421 in assay [6]. Moreover, the composite z-score in the assay on Lefty1 was -0.223; in [8] it was 0.836; in assay [10], 0.483; in assay [15] it was 1.37; in assay [16] it was 0.0183; in the assay with Torsin-1A (Homo sapiens) [17], 0.0607. For the same compound, the composite z-score with Torsin-1A (Homo sapiens) [18] was 0.542; in assay [19], -0.0244. Besides, the z-score in [7] was 0.717; in assay [9] it was -2.74 (inactive); in [11] it was -0.924 (inactive); in assay [12], -1.43 (inactive); in [13], -0.471 (inactive); in assay [14] it was -0.119 (inactive).

Turning to `CN(C)CCCNC(=O)[C@@H]1c2ccccc2C(=O)N(Cc2ccc(OC(F)(F)F)cc2)[C@H]1c1ccc(CO)cc1`, the composite z-score in assay [1] is 0.21; in assay [2] it was 0.701; in assay [3], 0.0807; in assay [4], 0.18; in assay [5] it was 1.18; in [6], -0.22. Also, the composite z-score was 0.9 with Lefty1; -0.374 in assay [8]; 0.0246 in [10]; 0.121 in assay [15]; -0.128 in assay [16]; -0.116 in the assay with Torsin-1A (Homo sapiens) [17]. Moreover, the composite z-score with Torsin-1A (Homo sapiens) [18] amounted to 0.151; in assay [19], 2.18. Besides, the z-score in assay [7] was 0.311; in assay [9], 1.15 (inactive); in assay [11], -1.35 (inactive); in assay [12], -1.42 (inactive); in [13], -0.114 (inactive); in [14], 0.77 (inactive).

Take `CN1C(=O)C2C(C1=O)C1C=C(c3ccc(CO)cc3)C2C(c2cccs2)N1Cc1cccc(OC(F)(F)F)c1` (stereo not given): the composite z-score in assay [1] worked out at 1.87; in assay [2], 1.25; in assay [3], 0.726; in assay [4] it was 1.02; in assay [5] it was 0.942; in [6], 0.384. For the same compound, the composite z-score in the assay with Lefty1 worked out at 0.733; in [8] it was 0.661; in assay [10], 0.314; in assay [15], 0.474; in assay [16], 0.0689; with Torsin-1A (Homo sapiens) [17], 1.13. Besides, the composite z-score with Torsin-1A (Homo sapiens) [18] is -0.0742; in assay [19] it was 0.834. Besides, the z-score in assay [7] is 0.38; in assay [9], 0.117 (inactive); in assay [11], -3.4 (inactive); in assay [12], -0.656 (inactive); in [13], -0.336 (inactive); in assay [14], -1.55 (inactive).

`O=C1OC[C@@H](c2ccccc2)N2CC(/C=C/c3ccccc3)=CC12` (stereo not given in full): the composite z-score is -0.206 in assay [1]; 0.725 in assay [2]; -0.542 in assay [3]; -0.593 in [4]; -1.29 in assay [5]; -1.45 in assay [6]. Further, the composite z-score with Lefty1 was -1.58; in assay [8], -0.408; in assay [10] it was -0.82; in assay [15], -0.274; in assay [16], -0.239; with Torsin-1A (Homo sapiens) [17] it was -0.872. The composite z-score in the assay with Torsin-1A (Homo sapiens) [18] is -1.31; in assay [19] it was -1.05. For the same compound, the z-score is 0.0121 in assay [7]; 0.0761 (inactive) in [9]; -2.59 (inactive) in assay [11]; 0.476 (inactive) in [12]; 0.945 (inactive) in assay [13]; -1.57 (inactive) in assay [14].

Take `CN1C(=O)C2C=CC(C(O)C3CCCCC3)N(N3CCCCC3)C2C1=O` (stereo not given): the composite z-score amounted to 1.18 in [1]; 1.26 in assay [2]; 0.542 in [3]; 0.957 in assay [4]; 1.31 in assay [5]; 0.182 in assay [6]. Moreover, the composite z-score amounted to 0.766 with Lefty1; 0.774 in assay [8]; 0.341 in assay [10]; 0.842 in assay [15]; 0.268 in assay [16]; 0.221 with Torsin-1A (Homo sapiens) [17]. Moreover, the composite z-score was found to be 0.579 in the assay with Torsin-1A (Homo sapiens) [18] and 0.875 in [19]. The z-score was 1.25 in assay [7]; 0.49 (inactive) in assay [9]; 0.505 (inactive) in [11]; -0.416 (inactive) in assay [12]; -0.326 (inactive) in assay [13]; 0.158 (inactive) in [14].
